Assay results reported in PubChem BioAssay AID651899 (Broad Institute, 2012).
Results with a measured potency or affinity are listed apart. Values without a mark were called inactive. The rule behind the calls is not given here.

Assay: cytotoxicity in HEK293 cells, dose response, cytotoxicity control, cell-based, plate reader, cherry-pick (AID 651899);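 note: cells exposed to compound for 48 hours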
Settings: series mostly up to 26 µM; activity change, negative = cytotoxicity: at the top concentration

Going from `CC(=O)c1ccc(C(=O)N2CCCC(C(=O)c3ccc(Cl)cc3)C2)s1` (stereo not given) to `CC(=O)c1ccc(C(=O)NC2CCCN(Cc3ccccc3F)C2)s1` (stereo not given), the “activity change, negative = cytotoxicity” value falls from -0.878% to -8.2%.

First: O=C(c1ccncc1)N1CC[C@@H]2[C@@H](CO)Nc3ccc(Br)cc3[C@@H]21
Second: O=C(c1ccncc1)N1CC[C@@H]2[C@H]1c1cc(Br)ccc1N[C@@H]2CO
The “activity change, negative = cytotoxicity” value of the first is higher: 14.1% for the first, 2.88% for the second.

Compared with `O=C(Nc1cccnc1)C1CCN(S(=O)(=O)c2ccc(Cl)cc2)CC1`, `Cc1cccc(C(=O)NC2CCN(CC(=O)Nc3ccccc3Cl)CC2)c1` is lower in “activity change, negative = cytotoxicity” value: -11.1% for the first, -19.2% for the second.

Compared with `O=C(N[C@H]1CC[C@@H](CCn2cc(-c3cccnc3)nn2)O[C@@H]1CO)c1ccccc1F`, `O=C(Nc1nccs1)[C@H]1[C@H](CO)[C@H]2Cn3c(ccc(-c4cccnc4)c3=O)[C@H]2N1CC1CCCC1` is lower in “activity change, negative = cytotoxicity” value: -2.93% for the first, -6.31% for the second.

Compared with `CC(=O)c1ccc(N2CCN(C(=O)c3ccc(Br)cc3)CC2)c(F)c1`, `CC(=O)c1ccc(N2CCN(S(=O)(=O)c3c(C(=O)N4CCCC4)c(C)n(C)c3C)CC2)cc1` is lower in “activity change, negative = cytotoxicity” value: 40% for the first, 15.4% for the second.

Compared with `O=C(C1CCOCC1)N1CC[C@@H]2[C@H]1c1cc(Br)ccc1N[C@@H]2CO`, `CNC(=O)C[C@H]1CC[C@@H]2[C@H](COC[C@@H](O)CN2C(=O)Nc2ccc(Cl)c(Cl)c2)O1` is lower in “activity change, negative = cytotoxicity” value: 18.5% for the first, 11.3% for the second.

Going from `O=C(Nc1cccnc1)c1ccc(N2CCCC2)c([N+](=O)[O-])c1` to `CN1c2ccc(-c3cccc(F)c3)cc2[C@H]2[C@H](CCN2C(=O)C2CC2)[C@H]1CO`, the “activity change, negative = cytotoxicity” value rises from 23.8% [at 12 µM] to 29% [at 12 µM].

In the case of `C[C@@H]1CN([C@H](C)CO)C(=O)Cc2cc(NC(=O)Cn3cnnn3)ccc2O[C@H]1CN(C)Cc1ccc2c(c1)OCO2`, the “activity change, negative = cytotoxicity” value is reported as 0.316% [at 23.5 µM].
